Reference: PubChem BioAssay (NCI)
Where “and” joins values, the source holds several entries; their conditions need not be identical. Identical values can stand only once. Compounds without any hit were thinned out: in the full panel of roughly 83,000, 20% have a hit.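 Growth was measured after 48 h exposure to one concentration of compound in 96-well plates. Values under 10 count as active.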 Calls of active or inactive are those of the source.

Legend:
Test in all cases: NCI-60 one-dose screen, 48 h (100 = growth as untreated, 0 = no growth, -100 = all killed)
Conditions in all cases: 10 µM unless noted
NCI/ADR-RES ovarian = tested on: NCI/ADR-RES ovarian
T-47D breast = tested on: T-47D breast
BT-549 breast = tested on: BT-549 breast
MDA-MB-435 melanoma = tested on: MDA-MB-435 melanoma
SW-620 colon = tested on: SW-620 colon
MCF7 breast = tested on: MCF7 breast
HCT-116 colon = tested on: HCT-116 colon
HCC-2998 colon = tested on: HCC-2998 colon
KM12 colon = tested on: KM12 colon

Row | Compound | growth (NCI/ADR-RES ovarian) | growth (T-47D breast) | growth (BT-549 breast) | growth (MDA-MB-435 melanoma) | growth (SW-620 colon) | growth (MCF7 breast) | growth (HCT-116 colon) | growth (HCC-2998 colon) | growth (KM12 colon)
1 | O=c1[nH]c(=O)n(Cl)c(=O)n1Cl | 115% (inactive) and 96.8% (inactive) | 112% (inactive) and 95.3% (inactive) | 108% (inactive) and 110% (inactive) | 102% (inactive) and 114% (inactive) | 105% (inactive) and 110% (inactive) | 108% (inactive) and 86% (inactive) | 113% (inactive) and 99.4% (inactive) | 123% (inactive) and 96% (inactive) | 101% (inactive) and 107% (inactive)
2 | CCCN1C(=O)NC(=O)C(CC)(N2C(=O)c3c(F)c(F)c(F)c(F)c3C2=O)C1=O (configuration not stated) | -28.5% (active) | -52.3% (active) | -78.8% (active) | -60.3% (active) | -92.9% (active) | -76.5% (active) | -78.2% (active) | -87% (active) | -96.2% (active)
3 | C[C@]12CC[C@@H](OC(=O)N(CCCl)N=O)C[C@@H]1CC[C@@H]1[C@@H]2CC[C@]2(C)C(=O)CC[C@@H]12 | 42.9% (inactive) | 33.8% (inactive) | 76.8% (inactive) | 64.5% (inactive) | 52.9% (inactive) | 29.9% (inactive) | 47.5% (inactive) | 53.6% (inactive) | 24.5% (inactive)
4 | COc1c(O)cc2c(c1OC)-c1ccc(SC)c(=O)cc1C(NC(C)=O)CC2 (configuration not stated) | -1.28% (active) | 81.9% (inactive) | -9.83% (active) | -47.2% (active) | 22.9% (inactive) | 13.3% (inactive) | 4.98% (active) | -21.5% (active) | -41.1% (active)
5 | c1ccc2c(c1)sc1ccccc12 | 99.4% (inactive) | 112% (inactive) | 96.7% (inactive) | 92.8% (inactive) | 106% (inactive) | 102% (inactive) | 96.6% (inactive) | 97.3% (inactive) | 103% (inactive)
6 | CC(=O)OC1CC2(O)C(CCC3(C)C(c4ccc(=O)oc4)CCC32O)C2(C)CCC(OC3OC(CO)C(O)C(O)C3O)C=C12 (configuration not stated) | -61.6% (active) | -9.39% (active) | -85.4% (active) | -90.2% (active) | -67.4% (active) | -23.4% (active) | -94.3% (active) | -63.3% (active) | -97.8% (active)
7 | COc1ccc(CN)cc1OC | 106% (inactive) and 103% (inactive) | 113% (inactive) and 97.4% (inactive) | 113% (inactive) and 102% (inactive) | 109% (inactive) | 111% (inactive) and 99.5% (inactive) | 103% (inactive) and 95.5% (inactive) | 97.8% (inactive) and 102% (inactive) | 91% (inactive) and 106% (inactive) | 120% (inactive) and 106% (inactive)
8 | N#CCC(=O)c1ccccc1 | 104% (inactive) | 99.4% (inactive) | 116% (inactive) | 101% (inactive) | 97.6% (inactive) | 92.6% (inactive) | 107% (inactive) | 71.2% (inactive) | 90.8% (inactive)
9 | COC(=O)CCP(CCC(=O)OC)c1ccccc1 | 106% (inactive) | 112% (inactive) | 90% (inactive) | 97.2% (inactive) | 105% (inactive) | 97.6% (inactive) | 97.6% (inactive) | 104% (inactive) | 111% (inactive)
10 | O=C(CCCN1CCC2(CC1)C(=O)NCN2c1ccccc1)c1ccc(F)cc1 | 101% (inactive) and 65.8% (inactive) | 45.5% (inactive) and 23.4% (inactive) | 98.2% (inactive) and 87.2% (inactive) | 99.7% (inactive) and 93.6% (inactive) | 84.4% (inactive) and 68% (inactive) | 49.6% (inactive) and 12% (inactive) | 73.9% (inactive) and 19.7% (inactive) | 104% (inactive) and 42.3% (inactive) | 102% (inactive) and 86.3% (inactive)
11 | C[C@]12CCc3sc(Nc4ccc(OC(F)(F)F)cc4)nc3C1=CC[C@@H]1[C@@H]2CC[C@]2(C)C(=O)CC[C@@H]12 | 81.6% (inactive) | 41.8% (inactive) | 53.5% (inactive) | 77.6% (inactive) | 43.3% (inactive) | 17.1% (inactive) | 7.77% (active) | 96.5% (inactive) | 53.5% (inactive)
12 | Clc1ccc(COC(Cn2ccnc2)c2ccc(Cl)cc2Cl)c(Cl)c1 (configuration not stated) | 21.7% (inactive) and -21.9% (active) | 46.4% (inactive) and 36.5% (inactive) | 51.8% (inactive) and 40.9% (inactive) | 8.47% (active) and 20.5% (inactive) | 58.3% (inactive) and 62.2% (inactive) | 39.3% (inactive) and 35% (inactive) | 14.6% (inactive) and 16.1% (inactive) | 47.4% (inactive) | 40.2% (inactive) and 43.2% (inactive)
13 | O=C(NC(Cl)=C(Cl)Cl)P(=O)(c1ccccc1)c1ccccc1 | 107% (inactive) | 105% (inactive) | 109% (inactive) | 92% (inactive) | 112% (inactive) | 97.3% (inactive) | 106% (inactive) | 114% (inactive) | 106% (inactive)
